Here are results for seven compounds from PubChem BioAssay (NCATS).

Assay [1] deals with Lysosomal acid glucosylceramidase (Homo sapiens) (UniProt P04062). Put plainly: Glucocerebrosidase-p2 (AID 348; in the data active means potency below about 10 µM; further: potency means the concentration at half of the fitted maximal effect). The note with it: purified GBA, blue fluorogenic substrate, 40 min. A digest of the protocol: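 Normal human glucocerebrosidase (0.2 nM) with blue fluorogenic substrate (80 uM final) in citrate/phosphate pH 5.9 with 10mM sodium taurocholate, 0.01% tween-20; 40 min RT, NaOH/glycine stop; fluorescence Ex 365/Em 440; AC50 from a titration from 0.6 nM upwards.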

A short description of assay [2]: AP1 Signaling Pathway (AID 357). Further: on the % scale 0 is the no-effect control and ±100 the full control effect. The note with it: ME-180 AP-1-bla reporter, EGF-induced, beta-lactamase ratio, 5 h; at 7.69 µM (top of the series) unless noted. The method, boiled down: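 Modulation of EGF-driven AP-1 transcription was assessed with a beta-lactamase reporter in ME-180 cells. Compound and EC50 EGF were co-incubated 5 hours at 37 °C before 2.5-hour CCF4 loading at room temperature and dual-emission reading.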

A short description of assay [3]: NFAT Signaling Pathway (AID 444).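 Further: carbachol stimulus at about its EC50 of 1 µM final; on the % scale 0 is the no-effect control and ±100 the full control effect.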 The following applies: Jurkat NFAT-bla M1, carbachol, beta-lactamase ratio, 5 h; at 7.69 µM (top of the series) unless noted. The method, boiled down:
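Jurkat cells with NFAT-driven β-lactamase reporter and co-expressed M1 receptor, stimulated with carbachol (final 1 uM, ~EC50), compound titration, 5 h at 37 °C. CCF4 loaded 1 h at RT; 460/530 nm ratio gave %activity and AC50.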

A short description of assay [4]: Stat Signaling Pathway (AID 446).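 Further: ME-180 cervical cancer cells given 40 pM IL-6 alongside compound; SIE-controlled beta-lactamase reporter measured as 460/530 nm FRET emission ratio; on the % scale 0 is the no-effect control and ±100 the full control effect.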 The note with it: ME-180 (cervical carcinoma) SIE beta-lactamase reporter, IL-6 stimulated, 5 h; at 7.69 µM (top of the series) unless noted. The method, boiled down: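 Compound effects on IL-6-induced STAT reporter activity were measured in ME-180 cells. After overnight culture, cells were co-treated with 40 pM IL-6 for 5 hrs before beta-lactamase substrate loading at room temperature.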

Assay [5] has as its target Glucocorticoid receptor (Homo sapiens) (UniProt P04150). The assay is described as follows: GR-GFP Redistribution (AID 450;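 active means compounds whose dose series gives a full or clear partial fitted curve of increased nuclear translocation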; further: potency means the concentration at half of the fitted maximal effect). The following applies: U2OS GR-GFP nuclear translocation, laser cytometry, 2 h.
The target is the same in assay [6]. The assay is described as follows: GR-EFC Redistribution (AID 451; calls by dose curve; further: potency means the concentration at half of the fitted maximal effect). The following applies: CHO-K1 GR-EFC translocation, beta-gal luminescence, 2 h. A digest of the protocol:
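CHO-K1 cells expressing nuclear EA and GR-ED fragments of b-gal; compounds titrated up to 46 uM final, 2 h at 37 C. GR nuclear translocation read as complemented b-gal luminescence after 1 h RT detection.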

Assay [7] has as its target Mitogen-activated protein kinase 10 (Mus musculus) (UniProt Q61831). Put plainly: JNK3 AlphaScreen Assay (AID 530).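 Further: kinase came from lysate of stimulated human HepG2 cells; signal reports phosphorylation of biotinylated GST-cJun 1-79 at Ser73 with 10 µM ATP; on the % scale 0 is the no-effect control and ±100 the full control effect.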 The note with it: JNK3 lysate, c-Jun phosphorylation; series mostly up to 57.1 µM. A digest of the protocol: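 Activity was read by AlphaScreen after JNK3-containing HepG2 lysate (cytokine pre-activated) phosphorylated biotinylated GST-cJun with 10 uM ATP at room temperature. Phospho-Ser73 cJun antibody with Protein-A acceptor beads provided detection.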
In general terms: In Alpha technology, singlet oxygen from a donor bead excites a nearby acceptor bead.

The target in assay [8] is Dual specificity protein kinase CLK4 (Homo sapiens) (UniProt Q9HAZ1). Put plainly: qHTS Assay for Inhibitors of CDC-like Kinase 4 (Kinase-Glo Assay) (AID 1770; active means well fitted curve in the direction sought with a large enough effect; an effect the other way counts as inactive or inconclusive; further: nearly all actives have a fitted effect of over 65% in size; further: potency means the concentration at half of the fitted maximal effect). The following applies: recombinant Clk4, Kinase-Glo ATP depletion luminescence; series mostly up to 66.7 µM. The method, boiled down: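 Inhibition was judged from remaining ATP, measured by Ultra-Glo luciferase bioluminescence after Clk4 (25 nM) had acted on RS peptide at 1 uM ATP for 4.5 hours, room temperature.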

For assay [9] the target is unchanged. The assay is described as follows: qHTS Assay for Inhibitors of CDC-like Kinase 4 (ADP-FP Assay) (AID 1795; active means well fitted curve in the direction sought with a large enough effect; an effect the other way counts as inactive or inconclusive;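 further: recombinant human CLK4 phosphorylating RS repeat peptide at 1 µM ATP; on the % scale 0 is the no-effect control and ±100 the full control effect; nearly all actives have a fitted effect of over 60% in size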). The following applies: Transcreener ADP fluorescence polarization; series mostly up to 50 µM. The method, boiled down: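 Inhibition of ADP formation by 6.25 nM Clk4 is measured using 1 uM ATP and 100 uM RS repeat peptide over one hour. Produced ADP displaces a fluorescent tracer from antibody, lowering polarization.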

A short description of assay [10]: Confirmatory qHTS for small molecule stabilizers of the endoplasmic reticulum resident proteome: Secreted ER Calcium Modulated Protein (SERCaMP) assay (AID 1508628; active means well fitted curve in the direction sought with a large enough effect; an effect the other way counts as inactive or inconclusive; further: nearly all actives have a fitted effect of over 40% in size; further: potency means the concentration at half of the fitted maximal effect). The following applies: SERCaMP secreted luciferase ER calcium/proteostasis reporter; series mostly up to 76.3 µM. The method, boiled down: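 Reporter secretion upon ER calcium depletion (100 nM thapsigargin, 4 h, 37C) is measured as medium luminescence with coelenterazine, after 16 h compound pretreatment of SH-SY5Y-GLuc-SERCaMP cells; primary at three concentrations up to 38.3 uM, follow-up at 11 (up to 76.6 uM).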

Assay [11] deals with Cytochrome P450 1A2 (Homo sapiens) (UniProt P05177). The assay is described as follows: p450-cyp1a2 (AID 410; calls by dose curve; further: potency means the concentration at half of the fitted maximal effect). The following applies: recombinant CYP1A2, luciferin-ME demethylation, luminescence; series mostly up to 57 µM. A digest of the protocol:
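O-Demethylation of luciferin 6' methyl ether by human CYP1A2 is monitored as luciferase luminescence. Substrate sits at Km (100uM); enzyme is 20nM. Values are scaled to 57 uM furafylline as maximal inhibition.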

Assay [12] concerns the target 3',5'-cyclic-AMP phosphodiesterase 4B (Homo sapiens) (UniProt Q07343). The assay is described as follows: qHTS Assay for Inhibitors of PDE-IV (AID 607; active means well fitted activation curve with a large enough effect in the main read-out, with a control signal flat, not every such curve was filed as active; further: % of control where 0% means no effect). The note with it: HEK293 ACTOne CNG channel cells, membrane potential fluorescence; series mostly up to 22.9 µM. A digest of the protocol: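 ACTOne HEK293 cells carry a modified cAMP-gated CNG channel and express endogenous PDE4; plated 1000 cells/well, compounds up to 22.9 uM final. Membrane-potential dye fluorescence (ex 535/em 590) was read; parental cells received 10 uM forskolin + 100 uM RO 20-1724.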
A general note: Quantitative high-throughput screening tests each substance at several concentrations.

Assay [13] addresses Cytochrome P450 3A4 (Homo sapiens) (UniProt P08684). The assay is described as follows: qHTS Assay for Activators of Cytochrome P450 3A4 (AID 885; active means well fitted curve in the direction sought with a large enough effect; an effect the other way counts as inactive or inconclusive; further: nearly all actives have a fitted effect of over 65% in size). The note with it: recombinant CYP3A4, Luciferin-PPXE luminescence, 60 min; series mostly up to 57.1 µM. A digest of the protocol:
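CYP3A4 activity: Luciferin-PPXE O-dealkylation, 25uM substrate, 200mM KPO4, RT throughout. Read-out is luciferase luminescence; higher values reflect activation.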

Assay [14] in a line: qHTS Assay for Lipid Storage Modulators (AID 1519; calls by dose curve). The following applies: Drosophila S3 cells, BODIPY lipid droplet/cell ratio, laser cytometry, cells loaded with oleic acid; for activity change, negative = inhibition: at 57.5 µM (top of the series). A digest of the protocol:
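Cells seeded at 5,000 per well were treated with compounds over a concentration series and loaded with oleic acid (400 uM, as added). Lipid droplet fluorescence (488 nm excitation, 500-530 nm channel) was read by laser-scanning cytometry and normalized to 20 uM Triacsin C.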

For assay [15], the target named is Dual specificity protein kinase CLK4 (Homo sapiens) (UniProt Q9HAZ1). Put plainly: qHTS Assay for Inhibitors of CDC-like Kinase 4 (ADP-Glo Assay) (AID 1771; active means well fitted curve in the direction sought with a large enough effect; an effect the other way counts as inactive or inconclusive; further: on the % scale 0 is the no-effect control and ±100 the full control effect; nearly all actives have a fitted effect of over 70% in size). The following applies: recombinant CLK4, ADP-Glo luminescence; series mostly up to 80 µM. The method, boiled down:
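Compounds are pin-transferred onto substrate mix (100 uM RS peptide, 1 uM ATP), then 25 nM Clk4 is added. After 1 hr at room temperature, ADP-Glo reagent runs 45 min, detection reagent 30 min, then luminescence is read.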

Assay [16] deals with Ubiquitin carboxyl-terminal hydrolase 1 (Homo sapiens) (UniProt O94782). The assay is described as follows: Inhibitors of USP1/UAF1: Pilot qHTS (AID 504865; active means well fitted curve in the direction sought with a large enough effect; an effect the other way counts as inactive or inconclusive;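 further: rhodamine fluorescence freed from ubiquitin-rhodamine substrate followed over time; top concentration of the series differs between compounds; on the % scale 0 is the no-effect control and ±100 the full control effect; nearly all actives have a fitted effect of over 35% in size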). The note with it: purified USP1/UAF1, Ub-rhodamine cleavage fluorescence; series mostly up to 54.9 µM. The method, boiled down: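 Kinetic fluorescence assay: 1nM USP1/UAF1, 15 min compound preincubation, then 150nM Ub-Rho; 480/540 nm.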

[17] abbreviates: measured here: cell count channel max response.
The mark [18] stands for this setting: measured here: lipid channel max response.

Inconclusive results are not listed. Calls of active or inactive are those of the source. Unless noted, the call rests on the fitted dose curve; in most records, active means well fitted curve in either direction with a large enough effect (not every such curve was filed as active); inconclusive means small, poorly fitted or top-dose-only effect, or another doubt; inactive means flat fitted curve, though single readings scatter.

Sequence of Glucocorticoid receptor (Homo sapiens) (P04150 whole entry, looked up): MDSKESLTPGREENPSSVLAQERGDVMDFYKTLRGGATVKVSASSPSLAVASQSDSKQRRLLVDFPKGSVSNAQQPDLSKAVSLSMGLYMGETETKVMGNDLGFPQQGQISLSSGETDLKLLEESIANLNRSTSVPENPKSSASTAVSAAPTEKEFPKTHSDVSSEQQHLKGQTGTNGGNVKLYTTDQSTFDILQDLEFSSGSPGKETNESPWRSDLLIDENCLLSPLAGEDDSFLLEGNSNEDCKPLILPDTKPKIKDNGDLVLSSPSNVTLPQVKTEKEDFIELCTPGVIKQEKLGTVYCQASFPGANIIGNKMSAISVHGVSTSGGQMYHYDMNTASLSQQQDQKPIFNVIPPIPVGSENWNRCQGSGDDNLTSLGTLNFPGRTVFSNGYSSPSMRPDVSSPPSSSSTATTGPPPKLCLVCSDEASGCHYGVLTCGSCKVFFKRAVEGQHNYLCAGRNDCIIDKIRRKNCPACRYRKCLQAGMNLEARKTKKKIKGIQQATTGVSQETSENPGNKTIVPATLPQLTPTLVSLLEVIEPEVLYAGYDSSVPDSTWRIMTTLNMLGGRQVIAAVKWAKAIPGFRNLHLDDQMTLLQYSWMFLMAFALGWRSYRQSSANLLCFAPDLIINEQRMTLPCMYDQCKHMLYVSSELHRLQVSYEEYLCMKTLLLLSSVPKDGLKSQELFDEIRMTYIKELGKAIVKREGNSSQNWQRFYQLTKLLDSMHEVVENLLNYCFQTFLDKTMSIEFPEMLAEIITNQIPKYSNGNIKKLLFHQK
Sequence of Dual specificity protein kinase CLK4 (Homo sapiens) (Q9HAZ1 whole entry, looked up): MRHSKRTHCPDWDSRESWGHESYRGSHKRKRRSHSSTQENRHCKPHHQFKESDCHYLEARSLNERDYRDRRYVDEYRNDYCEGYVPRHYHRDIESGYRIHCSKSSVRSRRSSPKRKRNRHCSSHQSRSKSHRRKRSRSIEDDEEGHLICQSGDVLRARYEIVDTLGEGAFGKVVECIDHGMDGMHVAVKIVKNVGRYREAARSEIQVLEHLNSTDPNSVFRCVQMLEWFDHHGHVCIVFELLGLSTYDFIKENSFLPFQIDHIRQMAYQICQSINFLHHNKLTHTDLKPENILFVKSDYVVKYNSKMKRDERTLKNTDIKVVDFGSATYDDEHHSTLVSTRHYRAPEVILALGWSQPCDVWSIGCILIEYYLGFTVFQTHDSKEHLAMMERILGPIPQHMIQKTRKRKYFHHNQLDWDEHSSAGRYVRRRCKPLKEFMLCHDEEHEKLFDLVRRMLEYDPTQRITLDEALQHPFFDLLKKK
Sequence of Cytochrome P450 1A2 (Homo sapiens) (P05177 whole entry, looked up): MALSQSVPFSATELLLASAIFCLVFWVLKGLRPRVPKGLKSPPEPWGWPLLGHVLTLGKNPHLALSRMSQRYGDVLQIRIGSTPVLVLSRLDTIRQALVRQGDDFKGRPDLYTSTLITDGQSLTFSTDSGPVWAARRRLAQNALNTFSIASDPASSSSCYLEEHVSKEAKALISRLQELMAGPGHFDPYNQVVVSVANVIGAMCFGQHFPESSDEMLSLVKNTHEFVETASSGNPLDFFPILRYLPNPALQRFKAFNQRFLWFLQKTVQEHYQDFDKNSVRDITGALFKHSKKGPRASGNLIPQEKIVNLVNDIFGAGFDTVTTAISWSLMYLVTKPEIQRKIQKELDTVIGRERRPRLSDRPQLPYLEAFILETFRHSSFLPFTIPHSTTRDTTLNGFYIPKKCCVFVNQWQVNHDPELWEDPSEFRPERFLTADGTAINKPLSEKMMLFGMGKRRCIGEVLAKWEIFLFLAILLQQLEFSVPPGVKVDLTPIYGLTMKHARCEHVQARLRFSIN
Sequence of 3',5'-cyclic-AMP phosphodiesterase 4B (Homo sapiens) (Q07343 whole entry, looked up): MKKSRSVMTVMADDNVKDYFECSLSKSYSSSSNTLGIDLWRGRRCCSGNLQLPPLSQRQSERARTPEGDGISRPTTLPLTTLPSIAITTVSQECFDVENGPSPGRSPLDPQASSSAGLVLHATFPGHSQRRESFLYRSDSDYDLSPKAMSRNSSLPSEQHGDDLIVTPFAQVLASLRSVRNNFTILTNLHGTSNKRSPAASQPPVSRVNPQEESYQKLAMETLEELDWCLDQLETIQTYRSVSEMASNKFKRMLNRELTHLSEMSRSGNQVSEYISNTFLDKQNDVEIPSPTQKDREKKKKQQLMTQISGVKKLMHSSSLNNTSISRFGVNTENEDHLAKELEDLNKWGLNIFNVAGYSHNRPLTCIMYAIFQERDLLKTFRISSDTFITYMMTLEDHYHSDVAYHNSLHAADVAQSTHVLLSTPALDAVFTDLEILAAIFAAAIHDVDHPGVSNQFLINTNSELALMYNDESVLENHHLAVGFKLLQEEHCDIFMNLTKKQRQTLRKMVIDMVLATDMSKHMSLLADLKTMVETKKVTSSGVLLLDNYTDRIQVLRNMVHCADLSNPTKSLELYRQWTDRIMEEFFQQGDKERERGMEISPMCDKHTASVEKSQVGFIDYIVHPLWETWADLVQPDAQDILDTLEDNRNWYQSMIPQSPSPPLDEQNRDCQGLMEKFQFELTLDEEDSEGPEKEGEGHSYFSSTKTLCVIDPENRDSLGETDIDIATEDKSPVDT
Sequence of Lysosomal acid glucosylceramidase (Homo sapiens) (P04062 whole entry, looked up): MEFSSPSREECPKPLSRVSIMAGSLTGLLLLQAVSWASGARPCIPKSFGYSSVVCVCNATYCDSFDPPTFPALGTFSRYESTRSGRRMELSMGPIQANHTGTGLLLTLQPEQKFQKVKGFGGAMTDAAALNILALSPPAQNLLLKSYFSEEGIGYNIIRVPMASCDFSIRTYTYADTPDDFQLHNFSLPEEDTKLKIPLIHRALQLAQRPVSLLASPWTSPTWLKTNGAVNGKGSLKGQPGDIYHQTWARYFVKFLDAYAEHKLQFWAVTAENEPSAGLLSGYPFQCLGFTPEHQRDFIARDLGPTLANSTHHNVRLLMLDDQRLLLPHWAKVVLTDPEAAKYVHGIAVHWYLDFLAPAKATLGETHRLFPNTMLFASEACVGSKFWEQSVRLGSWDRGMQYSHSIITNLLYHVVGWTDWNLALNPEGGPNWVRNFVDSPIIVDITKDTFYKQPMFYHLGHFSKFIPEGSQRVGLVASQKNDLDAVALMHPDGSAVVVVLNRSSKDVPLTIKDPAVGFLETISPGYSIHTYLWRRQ
Sequence of Cytochrome P450 3A4 (Homo sapiens) (P08684 whole entry, looked up): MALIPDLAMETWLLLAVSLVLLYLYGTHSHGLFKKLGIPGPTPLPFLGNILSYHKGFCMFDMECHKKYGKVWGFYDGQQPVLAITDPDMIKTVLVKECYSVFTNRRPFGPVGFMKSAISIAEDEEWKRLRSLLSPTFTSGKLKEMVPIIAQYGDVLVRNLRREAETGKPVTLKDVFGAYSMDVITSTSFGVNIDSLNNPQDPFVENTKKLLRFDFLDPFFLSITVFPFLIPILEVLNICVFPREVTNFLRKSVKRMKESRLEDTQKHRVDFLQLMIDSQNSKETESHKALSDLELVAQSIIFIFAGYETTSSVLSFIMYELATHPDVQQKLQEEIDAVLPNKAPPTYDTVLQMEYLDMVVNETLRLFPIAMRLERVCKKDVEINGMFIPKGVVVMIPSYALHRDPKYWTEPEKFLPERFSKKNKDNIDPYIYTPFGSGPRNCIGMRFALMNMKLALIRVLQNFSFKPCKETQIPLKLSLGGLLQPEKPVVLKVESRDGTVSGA
Sequence of Ubiquitin carboxyl-terminal hydrolase 1 (Homo sapiens) (O94782 whole entry, looked up): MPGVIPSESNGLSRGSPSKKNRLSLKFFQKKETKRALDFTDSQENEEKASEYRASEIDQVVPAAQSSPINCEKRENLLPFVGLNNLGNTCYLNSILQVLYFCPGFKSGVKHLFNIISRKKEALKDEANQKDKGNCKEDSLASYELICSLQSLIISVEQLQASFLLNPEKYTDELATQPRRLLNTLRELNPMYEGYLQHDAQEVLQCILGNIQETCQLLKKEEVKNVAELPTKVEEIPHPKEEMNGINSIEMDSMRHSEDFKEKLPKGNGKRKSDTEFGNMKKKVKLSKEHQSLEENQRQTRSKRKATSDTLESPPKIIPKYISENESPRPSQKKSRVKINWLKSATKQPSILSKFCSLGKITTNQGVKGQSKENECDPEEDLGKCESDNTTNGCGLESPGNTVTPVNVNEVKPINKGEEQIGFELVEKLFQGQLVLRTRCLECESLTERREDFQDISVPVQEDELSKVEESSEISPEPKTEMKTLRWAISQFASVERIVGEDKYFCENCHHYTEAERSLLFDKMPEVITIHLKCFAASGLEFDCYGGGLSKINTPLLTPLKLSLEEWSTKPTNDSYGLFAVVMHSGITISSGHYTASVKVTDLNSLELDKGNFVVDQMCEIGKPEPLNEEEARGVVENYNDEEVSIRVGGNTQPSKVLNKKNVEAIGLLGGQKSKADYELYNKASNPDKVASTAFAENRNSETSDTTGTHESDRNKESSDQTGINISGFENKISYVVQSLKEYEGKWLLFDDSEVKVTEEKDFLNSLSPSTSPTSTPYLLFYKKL

`COc1cccc(-c2nc(N3CCN(C)CC3)c3ccccc3n2)c1`: the Potency in assay [1] is > 11.4 µM (inactive); in assay [5], > 46 µM (inactive); in assay [6] it was > 46 µM (inactive); in assay [8], 28.2 µM (active); in [10] it was 20 µM (active). In addition, the results for the activity change, negative = inhibition in assay [2] and in assay [3] were 11.5% (inactive) and 12.1% (inactive), respectively. Further, the activity, negative = inhibition in assay [4] was -2.04% (inactive). For the same compound, in [7], the compound was classed as inactive. Besides, in assay [9], the Potency entry is “inactive”.

Regarding `COCCn1c(=O)c(-c2ccc(Cl)cc2)nc2cnc(OC)nc21`, the figures for the activity change, negative = inhibition in [2] and in [3] were 5.96% (inactive) and 0.766% (inactive), respectively. Besides, the Potency in [11] is 0.398 µM (active); in [5], > 9.22 µM (inactive); in assay [6] it was > 46 µM (inactive). Moreover, the activity, negative = inhibition in [4] was -10.9% (inactive). The result in assay [7] was inactive. For the same compound, the Potency entry in assay [12], in assay [13] and in assay [10] was “inactive” each time.

As for `N#CCCn1c(=O)c(CCc2ccccc2)nc2cnc(OCc3ccccc3)nc21`, the Potency in assay [1] was > 11.4 µM (inactive); in assay [11] it was 12.6 µM (active); in [5], > 9.22 µM (inactive); in assay [6] it was > 46 µM (inactive); in assay [10], 31.6 µM (active). The activity change, negative = inhibition in assay [2] is -4.26% (inactive); in assay [3], -3.34% (inactive). Further, the activity, negative = inhibition in [4] was -0.503% (inactive). Further, the Potency result in assay [13] was “inactive”.

Consider `N#CCCn1c(=O)c(-c2cc(F)cc(F)c2)nc2cnc(OCc3ccccc3)nc21`, for which the Potency is > 11.4 µM (inactive) in assay [1]; 6.31 µM (active) in assay [11]; > 9.22 µM (inactive) in [5]; > 46 µM (inactive) in assay [6]; 44.7 µM (active) in [10]. Moreover, the activity change, negative = inhibition is -10.3% (inactive) in assay [2] and -0.0706% (inactive) in [3]. For the same compound, in assay [4], the activity, negative = inhibition was 3.6% (inactive). In addition, the outcome in assay [7] was inactive. For the same compound, the Potency entry in [12] and in assay [13] was “inactive” throughout.

On to `COc1cccc(Nc2ncc3nc(-c4ccccc4)c(=O)n(C[C@H]4CCCO4)c3n2)c1`, for which the Potency is > 11.4 µM (inactive) in assay [1], > 9.22 µM (inactive) in assay [5], > 46 µM (inactive) in assay [6] and 39.8 µM (active) in assay [10]. For the same compound, in assay [3], the activity change, negative = inhibition is -8.66% (inactive). In addition, in [4], the activity, negative = inhibition is 4.51% (inactive). Besides, in [7], the compound was classed as inactive. Moreover, the Potency result in assay [12] is “inactive”.

Take `CN1CCN(c2ncncc2-c2ccccc2C(F)(F)F)CC1`: the Potency in assay [1] is > 11.4 µM (inactive); in assay [11] it was 31.6 µM (active); in [5], > 46 µM (inactive); in assay [6] it was > 46 µM (inactive). Moreover, the figures for the activity change, negative = inhibition in assay [2] and in assay [14] were 1.62% (inactive) and 6.69% (inactive), respectively. Besides, the activity, negative = inhibition in assay [4] is 0.819% (inactive). Moreover, in [7], the compound was classed as inactive. Further, the Potency result in assay [12], in assay [13], in assay [8], in [15], in assay [9] and in [16] was “inactive” each time. Also, the max response in [14] (setting [17]) came out at 25.9%; in [14] (setting [18]) it was 29.8%.

In the case of `CN(C)c1ccc(-c2nccc(NCCN3CCOCC3)n2)cc1`, the Potency is > 11.4 µM (inactive) in [1], 1.26 µM (active) in [11], > 46 µM (inactive) in assay [5] and > 46 µM (inactive) in [6]. Also, the activity change, negative = inhibition was -7.61% (inactive) in assay [2], 7.2% (inactive) in assay [3] and -20.5% (inactive) in [14]. In assay [4], the activity, negative = inhibition was 11.1% (inactive). Further, the Potency entry in assay [12], in assay [13] and in [16] was “inactive” throughout. In addition, the max response was -10.5% in assay [14] (setting [17]) and -26.5% in [14] (setting [18]).
